In PubChem BioAssay AID1117319 (Southern Research Institute, 2015):
The whole screen tested about 260,000 compounds, of which about 1,500 (0.58%) were called active. Inconclusive results (about 5%) are left out. These entries were drawn from the full list. Results with a measured potency or affinity are listed apart. Values without a mark were called inactive.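 The calls were made as follows: active = inhibition above a set limit at one or more doses, reproduced on every date tested; inconclusive = results disagree between test dates, or hit never tested in dose response; inactive = the rest.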

The compounds below were run against Virion infectivity factor (Human immunodeficiency virus type 1 group M subtype B (isolate BH10)) + Virion infectivity factor (Human immunodeficiency virus type 1 group M subtype B (isolate BRU/LAI)) + Virion infectivity factor (Human immunodeficiency virus type 1 group M subtype B (isolate PCV12)) + Virion infectivity factor (Human immunodeficiency virus type 1 group M subtype B (isolate HXB2)) + DNA dC->dU-editing enzyme APOBEC-3G (Homo sapiens) (UniProt P69720+P69721+P69722+P69723+Q9HC16) (assay: HIV-1 Vif–A3G interaction blockers – biochemical, TR-FRET, GST-Vif 1-94, biotin-A3G peptide, dose response retest, primary screen (AID 1117319;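 also: Vif residues 1-94 fused to GST binding biotinylated APOBEC3G peptide 110-148; 0% = full assay without inhibitor and 100% = GST in place of GST-Vif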)). Details: TR-FRET GST-Vif / biotin-A3G peptide binding; stronger effect = higher value.

| SMILES | inhibition [%] |
| --- | --- |
| Cc1ccc(CN2CCSc3ccc(C(=O)NCc4ccco4)cc32)cc1 | -7.52 |
| CN1C(=O)C(=C2CCCCCC2)SC1=S | 4.5 |
| O=C1NC(=S)SC1=C1CCCCCC1 | 16.7 |
| O=C(Cn1ncc2c(=O)oc3ccccc3c21)NCCc1ccsc1 | -2.92 |
| COC(=O)[C@@]1(C)[C@H]2C(=O)N(Cc3ccccc3)C(=O)[C@H]2[C@H]2CN(C)C(=NC3CCCCC3)N21 | -5.32 |
| COCCn1c(SCC(=O)Nc2sccc2C(N)=O)nnc1-c1ccncc1 | -0.42 |
| CCOC(=O)c1cnn2c(C(F)(F)F)cc(-c3ccco3)nc12 | 17 |
| O=C(O)c1cnn2c(C(F)(F)F)cc(-c3ccco3)nc12 | 23 |
| CC(=O)c1cn(N(C)c2ncc(C(F)(F)F)cc2Cl)c(=O)[nH]c1=O | -1.96 |
| CCOc1ccccc1C(=O)NCC(=O)NNC(=O)c1cccc(S(=O)(=O)Nc2ccc(OC)cc2)c1 | -2.98 |
| CC(C)C(=O)Nc1cccc(C(=O)N2CCCCC2C)c1 (stereo not drawn) | 12.2 |
| O=C(Nc1ccccc1)N1CCCC2CCCCC21 (stereo not drawn) | 7.94 |
| CCC(C)N1CCN(S(=O)(=O)c2ccc(NC(C)=O)cc2)CC1 (stereo not drawn) | -5.24 |
| Cn1c(=O)c2c(nc(CN3CCN(C(=O)c4ccco4)CC3)n2Cc2ccc(Cl)cc2)n(C)c1=O | -6.63 |
| O=C(COc1ccccc1)N1CCN(S(=O)(=O)c2ccc(Cl)cc2)CC1 | 11.7 |
| COc1ccc(OCC(=O)N2CCN(S(=O)(=O)c3ccc(Cl)cc3)CC2)cc1 | 0.42 |
| Cn1c(N)c(C(=O)COC(=O)Cc2ccc(Cl)cc2)c(=O)n(C)c1=O | 0.17 |
| CCS(=O)(=O)c1ccc2c(c1)N(S(C)(=O)=O)CC(C(=O)NN)O2 (stereo not drawn) | -7.03 |
| Cc1ccc2nc(SCC(=O)N3CCN(c4ccccc4)CC3)[nH]c2c1 | -0.39 |
| O=C(CCN1C(=O)c2cccc([N+](=O)[O-])c2C1=O)Nc1nccs1 | -4.6 |
| NC(=O)C1CCN(c2ccc([N+](=O)[O-])cc2Cl)CC1 | 12.1 |
| O=[N+]([O-])c1ccc(N2CCN(c3ccccc3O)CC2)c(Cl)c1 | -0.29 |
| N#Cc1csc(CCNC(=O)c2ccccc2)n1 | -7.18 |
| CSc1ccc(-c2ccco2)nn1 | 11.8 |

| SMILES | inhibition [%] |
| --- | --- |
| Clc1ccccc1CSc1ncccn1 | -2.52 |
| CSc1nnc(-c2ccco2)n1-c1ccccc1 | 5.76 |
| c1ccc(CSc2n[nH]c(-c3ccco3)n2)cc1 | 28.1 |
| Nn1c(SCc2ccccc2)nnc1-c1ccco1 | 2.72 |
| Nc1cc(N)nc(SCc2ccccc2Cl)n1 | 0.21 |
| CCC(C)[C@H]1CNC(=S)N1CCC12CC3CC(CC(C3)C1)C2 (stereo partly drawn) | 28.7 |
| Cc1ccc(N(CC(=O)NCc2ccc3c(c2)OCO3)S(=O)(=O)c2c(C)noc2C)cc1 | 1.33 |
| CCc1ccc(-c2nc(CS(=O)CC(=O)NCCN3CCCCCC3)c(C)o2)cc1 (stereo not drawn) | -8.11 |
| CC1CN(C(c2cccs2)c2sc3ncnn3c2O)CC(C)O1 (stereo not drawn) | -3.12 |
| O=S(=O)(/N=C(/Nc1cccc2ccccc12)c1ccccc1)c1ccc(Br)cc1 | 3.03 |
| CCOC(=O)N1CCC(N2CCN(S(=O)(=O)c3ccc(C)cc3)CC2)CC1 | 3.57 |
| CCCCC(=O)Nc1ccc(Br)cn1 | -2.24 |
| CCCCCCC(=O)Nc1ccc(Br)cn1 | 22.8 |
| C/C(=N/NC(=O)c1ccccc1)c1ccc(NC(=O)C(F)(F)F)cc1 | 1.31 |
| Cc1ccc(OCC(O)CNCc2ccc(F)cc2)cc1 (stereo not drawn) | 4.08 |
| O=C(Nc1ccc(CN2CCCCC2)cc1)c1cccc(F)c1 | -2.63 |
| O=C(CSc1nc2ccccc2n1CCc1ccccc1)NC1CC1 | 16.5 |
| COc1ccc(C(=O)CSc2nc3ccccc3n2CC(=O)c2ccccc2)cc1 | 2.41 |
| CC(=O)Nc1ccc(NC(=O)[C@@H](NC(=O)c2ccccc2F)C(C)C)cc1 | 2.31 |
| CCC(C)[C@H](NC(=O)Nc1ccccc1F)C(=O)OC (stereo partly drawn) | 85.4 |
| COc1ccc(NC(=O)Nc2cccs2)cn1 | 9.16 |
| Cc1cc(F)ccc1S(=O)(=O)Nc1ccccc1C(=O)Nc1ncn[nH]1 | -4.68 |
| Cc1cc(F)ccc1S(=O)(=O)Nc1ccccc1C(=O)Nc1ccccc1-c1nc2ccccc2[nH]1 | 16.7 |
| COc1ccccc1NC(=O)C(C)OC(=O)CN1C(=O)C2CC=CCC2C1=O (stereo not drawn) | -6.25 |
